# ChEMBL document CHEMBL1157539, “Thousands of chemical starting points for antimalarial lead identification” (Nature, 2010)
# Test system: HepG2
# Assay: GSK_TCMDC: Percent inhibition of human HepG2 cell line. Test compounds present at 10uM.
# Assay type: functional
row,Structure (SMILES),Inhibition
1,O=C(/C=C/c1ccc(Cl)c(Cl)c1)NCCCCCCN1CCCN(C(=O)Nc2cccc(C(F)(F)F)c2)CC1,25%
2,Br.CC1(C)N=C(N)N=C(N)N1OCC1COc2ccccc2O1 (configuration not stated),56%
3,CCCCCCN1CCCN(Cc2cccc(NC(=O)c3cc4ccccc4s3)c2)CC1.O=C(O)C(F)(F)F,31%
4,COc1ccc(Br)cc1/C=C/C(=O)Nc1ccc(C2CCN(C)CC2)cc1.O=CO,11%
5,O=C(Nc1ccc(C(F)(F)F)cc1)NC1CCN(c2ccnc3cc(Cl)ccc23)C1.O=C(O)C(F)(F)F (configuration not stated),20%
6,O=C(Nc1cccc(C(F)(F)F)c1)c1ccc(S(=O)(=O)NCC2CCCN2CC2CCCCC2)cc1.O=C(O)C(F)(F)F (configuration not stated),14%
7,O=C(CCCCCNC(=O)c1ccc(O)c(-c2ccc(Cl)c(Cl)c2)c1)NCCN1CCOCC1,0%
8,O=C(Nc1ccc(-c2nc3ccccc3[nH]2)cc1)c1ccc(N2CCCC2)c([N+](=O)[O-])c1,43%
9,O=C(Cc1c[nH]cn1)Nc1ccc(-c2ccc(-c3nc4ccccc4[nH]3)s2)cc1,44%
10,CC(C)(C)c1ccc(NC(=O)Nc2ccc(Cn3ncc(N4CCCNCC4)c(Cl)c3=O)cc2)cc1.O=C(O)C(F)(F)F,0%
11,Cc1cnc(Nc2cccc(CCN3CCOCC3)c2)nc1NC(C)C.Cl,53%
12,Cc1ccc2[nH]c(-c3cc(-c4ccc(OCc5ccccc5)cc4)cnc3N)nc2c1.O=C(O)C(F)(F)F,33%
13,Cc1cc(Nc2ccccc2)nc(NCCOc2ccccc2)n1.Cl,0%
14,COc1ccc(C2CCN(CCCCNC(=O)c3ccc(NC(=O)c4ccc(Cl)cc4)cc3)CC2)c(C)c1.Cl,22%
15,CCCc1ccccc1OCC(O)CN(C1CCCC1)C1CCCC1.Cl (configuration not stated),49%
16,CCOc1cc(C)c(C2CCN(CCCCNC(=O)c3ccc(NC(=O)c4ccc(Cl)cc4)cc3)CC2)cc1C,10%
17,Cc1ccc(CNc2ccc3ncc(-c4cccc(C(=O)NCCN(C)C)c4)n3n2)c(C)c1,97%
18,CC(C)(C)c1ccc(N2C(N)=NC(N)=NC2(C)C)cc1.Cl,27%
19,N=C(N)NN=CC(=O)Nc1ccc(Cl)c(C(F)(F)F)c1,0%
20,CCc1nc(N)nc(N)c1-c1ccccc1,53%
21,COc1ccc2nccc(N3CCC(SCCNS(=O)(=O)c4ccc5c(c4)OCCO5)C3)c2n1.Cl (configuration not stated),36%
22,O=C(N1CCN(c2ccnc3cc4c(cc23)N(Cc2ccccc2)CC4)CC1)C(F)(F)F,8%
23,O=C(NCC(CCCN1CCC(c2c[nH]c3ccccc23)CC1)c1ccccc1)Nc1ccc(Cl)c(Cl)c1 (configuration not stated),38%
24,CC(=O)Oc1c(C(=O)C2CCC(C(C)(C)C)CC2)c(OC(C)=O)c2ccccc2c1OC(C)=O (configuration not stated),9%
25,Cc1[nH]c(C)c(-c2ccc(Oc3ccc(O)cc3)cc2)c(=O)c1Cl,0%
26,CS(=O)(=O)c1ccc(-c2cnc(N)c(-c3cccc(O)c3)c2)cc1,48%
27,COc1ccc(Br)cc1/C=C/C(=O)Nc1ccc(C2CCCN(C)C2)cc1.O=CO (configuration not stated),18%
